Reference: PubChem BioAssay (NCATS)
Results filed as inconclusive are left out. A call without a number means that no potency is given here. Unmarked numbers belong to inactive results. Activity calls are given as the source filed them. Calls follow the shape of the dose curve; as a rule, active = well fitted activation curve with a large enough effect; inconclusive = small, poorly fitted or top-dose-only effect; inactive = flat fitted curve, though single readings scatter. Where a SMILES comes first, the peptide text is derived from it. The star is where a group is joined. Hexanoyl = CCCCCC(=O)*

assay: Primary redox qHTS assay for identification of artifact compounds. (AID 1845223); details: Amplex Red/HRP redox cycling with DTT, fluorescence; series mostly up to 53.8 µM
Summary of the method: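 Redox-cycling detection via DTT (250 uM final) oxidation coupled to Amplex Red (25 uM)/HRP (250 mU/mL) in HBSS. 15 min preincubation plus 30 min after DTT, room temperature. Ex/Em 525/598 nm; 4-parameter Hill fit against DMSO and 10 uM DA3003.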

SMILES	redox activity (% of DA3003)	Potency
C=C1CCC2(OC1)OC1CC3C4CC=C5CC(O)CC(O[C@@H]6OC[C@H](OC(=O)C(O)C(C)CC)[C@H](O)[C@H]6O[C@@H]6O[C@@H](C)[C@H](O)[C@@H](O)[C@H]6O)C5(C)C4CCC3(C)C1C2C (stereo not given in full)	-3.18% [at 11.5 µM]	–
O=C(/C=C/c1ccc(O)cc1)OC[C@@]1(O)C=C[C@@H]2C(C(=O)O)=CO[C@@H](O[C@@H]3O[C@H](CO)[C@@H](O)[C@H](O)[C@H]3O)[C@@H]21	–	inactive
CCOc1ccc(-c2nn3ncccc3c2-c2ccc(S(C)(=O)=O)cc2)cc1	–	inactive
Cc1cccc(NC(=O)CN2CCC(c3ccccn3)CC2)c1	–	inactive
C=C1CCC2[C@@](C)(C(=O)O)CCC[C@@]2(C)[C@@H]1CCc1ccoc1 (stereo not given in full)	–	inactive
C/C(=C\CC[C@H](CO)[C@@H]1CC[C@]2(C)C3=C(CC[C@@]12C)[C@@]1(C)CCC(=O)C(C)(C)C1CC3)C(=O)O (stereo not given in full)	–	inactive
COC(=O)C1=COC(O[C@@H]2O[C@H](COC(=O)/C=C/c3ccc(O)cc3)[C@@H](O)[C@H](O)[C@H]2O)C2C(CO)=CCC12 (stereo not given in full)	–	inactive
C[C@@H]1CC[C@]2(C(=O)O[C@@H]3O[C@H](CO[C@@H]4O[C@H](CO)[C@@H](O[C@@H]5O[C@@H](C)[C@H](O)[C@@H](O)[C@H]5O)[C@H](O)[C@H]4O)[C@@H](O)[C@H](O)[C@H]3O)CC[C@]3(C)C(=CCC4[C@@]5(C)C[C@@H](O)[C@H](O)[C@@](C)(CO)C5CC[C@]43C)C2[C@H]1C (stereo not given in full)	3.39% [at 11.5 µM]	–
C[C@@H]1O[C@@H](O[C@H]2[C@@H]3C=CO[C@@H](O[C@@H]4O[C@H](CO)[C@@H](O)[C@H](O)[C@H]4O)[C@@H]3[C@@]3(CO)O[C@@H]23)[C@H](O)[C@H](OC(=O)/C=C/c2ccc(O)c(O)c2)[C@H]1O	–	inactive
C[C@]1(OC(=O)/C=C/c2ccc(O)cc2)C[C@@H](O)[C@]2(O)C=CO[C@@H](O[C@@H]3O[C@H](CO)[C@@H](O)[C@H](O)[C@H]3O)C12 (stereo not given in full)	–	inactive
CC1=C2CC(=O)C(C)CC/C=C(\C)CC2OC1=O (stereo not given)	–	inactive
CCCCCC(=O)N1CCC[C@H]1C(=O)N[C@@H](Cc1ccc(O)cc1)C(=O)OC (Hexanoyl-Pro-Tyr-OMe)	–	inactive
O=C(N[C@H](Cc1ccccc1)C(=O)O)c1sc2cc(F)ccc2c1Cl	–	inactive
CC1(C)CC[C@]2(C(=O)O)CC[C@]3(C)C(=CCC4[C@@]5(C)C[C@@H](O)[C@H](O)[C@@](C)(CO)C5CC[C@]43C)C2C1 (stereo not given in full)	–	inactive
OCC1=C[C@@H](O)[C@@H]2C=CO[C@@H](O[C@@H]3O[C@H](CO)[C@@H](O)[C@H](O)[C@H]3O)[C@H]12	–	inactive
CC(C)C1NC(=O)C(CC2(O)c3ccccc3N3C(=O)C(Cc4ccccc4)NC32)NC1=O (stereo not given)	–	inactive
Cn1cc(CCn2cnc(-c3cnn(C)c3)c2-c2ccc(C#N)cc2)cn1	–	inactive
CC1(C)CCC2(C(=O)O)C(O)CC3(C)C(=CCC4C5(C)CCC(OC6OC(CO)C(O)C(O)C6OC6OC(CO)C(O)C(O)C6OC6OCC(O)(CO)C6O)C(C)(C)C5CCC43C)C2C1 (stereo not given)	17% [at 11.5 µM]	–
COc1c(-c2ccc(O)cc2)cc(OC)c2c1oc1cc(O)c(OC3OC(CO)C(O)C3O)cc12 (stereo not given)	–	inactive
CC(C)=C1C[C@@]2(C)C(=CC1=O)CC[C@@H](O)[C@@H]2C	–	inactive
CC1(C)CC[C@]2(C(=O)O)CC[C@]3(C)C(=CCC4[C@@]5(C)CC[C@H](O)C(C)(C)C5CC[C@]43C)C2C1 (stereo not given in full)	–	inactive
CC(=O)/C=C/[C@H]1[C@](C)(O)[C@@H](O)[C@H](O)C2C(C)(C)CCC[C@@]21C (stereo not given in full)	–	inactive
C[C@H](/C=C/[C@@]1(O)[C@H](C)CC(=O)CC1(C)C)O[C@@H]1O[C@H](CO[C@@H]2OC[C@@H](O)[C@H](O)[C@H]2O)[C@@H](O)[C@H](O)[C@H]1O	–	inactive
COc1ccc(-n2[nH]c3c(cnc4ccccc43)c2=O)cc1	–	inactive
CC(C)CC[C@@H](O)[C@](C)(O)[C@H]1CC[C@@]2(O)C3=CC(=O)[C@@H]4C[C@@H](O)[C@@H](O)C[C@]4(C)[C@H]3CC[C@]12C	–	inactive
CC1=CC23[C@H](C=C(C(=O)O)[C@@H]2COC(=O)[C@]3(O)CO)[C@@H]1C (stereo not given in full)	–	inactive
C=C1CCC2C(C)(C(=O)OC)CCCC2(C)C1CCC1=CCOC1=O (stereo not given)	–	inactive
C=C1C2CCC3C(CCC4[C@@]3(C)CCC[C@@]4(C)C(=O)O)(C2)[C@@H]1OC(=O)/C(C)=C\C (stereo not given in full)	–	inactive
CC1(C)CC2C3=CCC4[C@@]5(C)CC[C@H](OC6OCC(O)C(OC7OC(CO)C(O)C(O)C7O)C6O)C(C)(C)C5CC[C@@]4(C)[C@]3(C)C[C@H](O)[C@@]2(CO)[C@H](OC(=O)c2ccccc2)C1 (stereo not given in full)	-2.38% [at 11.5 µM]	–
CC(C)(O)c1ccc2c(c1)C(=O)C[C@H]1[C@](C)(C(=O)O)CCC[C@]21C	–	inactive
